The record followed here is PubChem BioAssay (NCI).

Among the test systems are HCT-15 colon; HT29 colon; SNB-75 CNS; SNB-19 CNS; U251 CNS; PC-3 prostate; SK-MEL-5 melanoma; UACC-62 melanoma; LOX IMVI melanoma; SK-MEL-2 melanoma; EKVX NSCLC; SN12C renal; UO-31 renal; TK-10 renal; ACHN renal; A498 renal; CCRF-CEM leukemia; MOLT-4 leukemia; CAKI-1 renal; SK-MEL-28 melanoma.
Assay in all cases: NCI-60 one-dose screen, 48 h (100 = growth as untreated, 0 = no growth, -100 = all killed)
Common to all, as to conditions: 10 µM unless noted

Values joined by “and” are separate entries in the source; they are usually repeats but may differ in a detail not shown here. Equal values may be shown once. Compounds without any hit were thinned out: in the full panel of roughly 83,000, 20% have a hit.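 Negative percent growth values reflect cell death: -40 means 40% of the cells present at the start died, and -100 means all died.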 Active and inactive are the calls of the source. The calls were made as follows: active = growth percent below 10; inactive = the rest.

For `Cn1cnc([N+](=O)[O-])c1Sc1ncnc2nc[nH]c12`, the growth with HCT-15 colon is 83.6% (inactive) and 95.5% (inactive); in the assay on HT29 colon it was 59.4% (inactive) and 73.2% (inactive); in the assay on SNB-75 CNS, 39.2% (inactive) and 58% (inactive); in the assay on SNB-19 CNS, 96.8% (inactive) and 110% (inactive); in the assay on U251 CNS it was 78.6% (inactive) and 93.7% (inactive); with PC-3 prostate, 76.6% (inactive) and 91.5% (inactive). For the same molecule, the growth with SK-MEL-5 melanoma is 77.9% (inactive); in the assay with UACC-62 melanoma it was 20.2% (inactive) and 35.8% (inactive); with LOX IMVI melanoma, 22.4% (inactive) and 22.5% (inactive); in the assay on SK-MEL-2 melanoma, 57.7% (inactive) and 74.8% (inactive); with EKVX NSCLC, 83.3% (inactive) and 109% (inactive); with SN12C renal, 75.8% (inactive) and 83.2% (inactive). Besides, the growth was 63.4% (inactive) and 69% (inactive) in the assay on UO-31 renal; 52.8% (inactive) and 44.3% (inactive) in the assay on TK-10 renal; 84% (inactive) and 121% (inactive) with ACHN renal; 87.7% (inactive) and 103% (inactive) in the assay with A498 renal; 48% (inactive) and 42.6% (inactive) in the assay on CCRF-CEM leukemia; 66.1% (inactive) and 56.6% (inactive) in the assay on MOLT-4 leukemia.
With `Cn1c(SSc2ccc(-c3cccnc3)n2C)ccc1-c1cccnc1`, the growth in the assay on HCT-15 colon is 111% (inactive) and 104% (inactive); in the assay with HT29 colon, 110% (inactive) and 115% (inactive); in the assay with SNB-75 CNS, 89.4% (inactive) and 97.7% (inactive); in the assay with SNB-19 CNS, 110% (inactive) and 109% (inactive); in the assay with U251 CNS it was 72.6% (inactive) and 106% (inactive); in the assay on PC-3 prostate, 65% (inactive) and 68.2% (inactive). Besides, the growth in the assay on SK-MEL-5 melanoma was 95.6% (inactive) and 91.6% (inactive); with UACC-62 melanoma, 82.5% (inactive) and 109% (inactive); in the assay with LOX IMVI melanoma, 59% (inactive) and 98.2% (inactive); in the assay on SK-MEL-2 melanoma, 106% (inactive) and 107% (inactive); in the assay with EKVX NSCLC, 94.8% (inactive) and 99.5% (inactive); in the assay on SN12C renal it was 100% (inactive) and 114% (inactive). In addition, the growth in the assay on TK-10 renal is 117% (inactive) and 102% (inactive); with CAKI-1 renal it was 94.3% (inactive) and 103% (inactive); in the assay with A498 renal, 82.2% (inactive) and 95.7% (inactive); in the assay on CCRF-CEM leukemia, 45.2% (inactive) and 68.6% (inactive); in the assay on MOLT-4 leukemia, 80.2% (inactive) and 17.5% (inactive).
For the molecule `CCC(O)c1ccccc1` (stereo not given), the growth with HCT-15 colon was 113% (inactive) and 105% (inactive); in the assay with HT29 colon it was 104% (inactive) and 105% (inactive); with SNB-75 CNS, 88% (inactive) and 97.5% (inactive); in the assay with SNB-19 CNS, 110% (inactive) and 103% (inactive); in the assay with U251 CNS it was 102% (inactive); in the assay with PC-3 prostate, 116% (inactive) and 102% (inactive). In addition, the growth with SK-MEL-5 melanoma was 107% (inactive) and 95.3% (inactive); in the assay with UACC-62 melanoma it was 111% (inactive) and 97.7% (inactive); with LOX IMVI melanoma it was 104% (inactive) and 108% (inactive); with SK-MEL-2 melanoma it was 104% (inactive); in the assay with EKVX NSCLC, 94.1% (inactive) and 110% (inactive); in the assay with SN12C renal, 98.1% (inactive) and 96.2% (inactive). The growth in the assay on UO-31 renal is 98.8% (inactive) and 91.3% (inactive); in the assay with TK-10 renal it was 113% (inactive) and 111% (inactive); with ACHN renal, 107% (inactive) and 111% (inactive); in the assay on A498 renal, 88.5% (inactive) and 92.8% (inactive); in the assay on CCRF-CEM leukemia it was 103% (inactive) and 92% (inactive); with MOLT-4 leukemia, 98.1% (inactive) and 78.8% (inactive).
`COc1ccc2ccccc2c1/C=N/N1CCCCC1`: the growth in the assay with HCT-15 colon is 99.4% (inactive); in the assay on HT29 colon it was 101% (inactive); with SNB-75 CNS it was 87.6% (inactive); with U251 CNS, 97.8% (inactive); with PC-3 prostate, 95.9% (inactive); in the assay on SK-MEL-5 melanoma, 98.3% (inactive). For the same molecule, the growth in the assay with UACC-62 melanoma was 89.1% (inactive); in the assay on LOX IMVI melanoma it was 93% (inactive); in the assay on SK-MEL-28 melanoma, 96.5% (inactive); with SK-MEL-2 melanoma, 102% (inactive); with EKVX NSCLC, 93.6% (inactive); in the assay with SN12C renal, 96.9% (inactive). In addition, the growth with UO-31 renal is 88.9% (inactive); in the assay on TK-10 renal it was 105% (inactive); in the assay with ACHN renal, 99% (inactive); with CAKI-1 renal it was 85.7% (inactive); in the assay with A498 renal, 89% (inactive); in the assay with CCRF-CEM leukemia it was 96.7% (inactive). The growth in the assay with MOLT-4 leukemia was 88.3% (inactive).
`Nc1ncnc2c1ncn2C1CC(O)C(CO)O1` (stereo not given): the growth is 107% (inactive) and 111% (inactive) in the assay with HCT-15 colon; 109% (inactive) and 115% (inactive) in the assay on HT29 colon; 89.7% (inactive) and 92.9% (inactive) in the assay with SNB-75 CNS; 107% (inactive) and 103% (inactive) with SNB-19 CNS; 102% (inactive) and 100% (inactive) with U251 CNS; 110% (inactive) and 102% (inactive) in the assay on PC-3 prostate. For the same molecule, the growth in the assay on SK-MEL-5 melanoma is 115% (inactive) and 108% (inactive); with LOX IMVI melanoma, 103% (inactive) and 105% (inactive); in the assay on SK-MEL-2 melanoma, 37.6% (inactive) and 100% (inactive); with EKVX NSCLC, 100% (inactive) and 118% (inactive); in the assay on SN12C renal it was 105% (inactive) and 104% (inactive); in the assay on UO-31 renal, 89% (inactive) and 88.8% (inactive). Further, the growth was 113% (inactive) and 109% (inactive) in the assay with TK-10 renal; 110% (inactive) and 120% (inactive) in the assay on ACHN renal; 103% (inactive) and 100% (inactive) in the assay on CAKI-1 renal; 105% (inactive) and 98.5% (inactive) in the assay on A498 renal; 114% (inactive) and 99.2% (inactive) with CCRF-CEM leukemia; 114% (inactive) and 92.3% (inactive) with MOLT-4 leukemia.
In the case of `CCOc1ccc2cc(-c3nn(CC4CCN(C)CC4)c4ncnc(N)c34)ccc2c1`, the growth with HCT-15 colon is 76% (inactive) and 29.8% (inactive); in the assay on HT29 colon, 69.2% (inactive) and 9.92% (active); in the assay with SNB-75 CNS it was 50% (inactive) and 33.9% (inactive); in the assay on SNB-19 CNS, 92.8% (inactive) and 68.3% (inactive); in the assay on U251 CNS, 83.8% (inactive) and 43.3% (inactive); in the assay on PC-3 prostate, 85.8% (inactive) and 51.5% (inactive). The growth was 87.2% (inactive) and -65.2% (active) with SK-MEL-5 melanoma; 77.7% (inactive) and 6.18% (active) with LOX IMVI melanoma; 97.1% (inactive) and -58.3% (active) in the assay with SK-MEL-28 melanoma; 108% (inactive) in the assay with SK-MEL-2 melanoma; 101% (inactive) and 56.5% (inactive) in the assay on EKVX NSCLC; 83.7% (inactive) with SN12C renal. For the same molecule, the growth in the assay with UO-31 renal was 60.7% (inactive) and 62.9% (inactive); with TK-10 renal, 70.9% (inactive) and 77.8% (inactive); in the assay on ACHN renal, 96.5% (inactive) and 53.9% (inactive); in the assay with CAKI-1 renal, 87.6% (inactive) and 85.5% (inactive); in the assay on A498 renal it was 74% (inactive) and 23.7% (inactive); in the assay on CCRF-CEM leukemia, 90.7% (inactive) and 3.75% (active). Further, the growth in the assay with MOLT-4 leukemia is 70.1% (inactive) and -4.41% (active).
As to `N#CC(C#N)=C/C=C/c1cccc([N+](=O)[O-])c1`, the growth with HCT-15 colon was -6.94% (active) and -31.6% (active); in the assay on HT29 colon it was -19.6% (active) and -39.5% (active); in the assay with SNB-75 CNS it was 68.2% (inactive) and 11.3% (inactive); in the assay on SNB-19 CNS it was 51.3% (inactive) and 41.4% (inactive); in the assay on U251 CNS, 10% (inactive) and -22.7% (active); with PC-3 prostate, 14.5% (inactive) and 0.0705% (active). Also, the growth is 8.16% (active) and -10.6% (active) with SK-MEL-5 melanoma; -29.1% (active) and -78.9% (active) with LOX IMVI melanoma; 5.56% (active) and -41.8% (active) in the assay with SK-MEL-28 melanoma; 20.6% (inactive) and -14.1% (active) in the assay with SK-MEL-2 melanoma; 45.5% (inactive) and 2.6% (active) in the assay with EKVX NSCLC; -21.7% (active) and -30.1% (active) in the assay with SN12C renal. The growth in the assay with UO-31 renal is -16.6% (active) and -82.4% (active); in the assay with TK-10 renal, 7.02% (active) and -19.4% (active); with ACHN renal, -22.1% (active) and -59.7% (active); in the assay on CAKI-1 renal it was 10.6% (inactive) and -24.8% (active); with A498 renal, 94.4% (inactive) and 2.43% (active); in the assay with CCRF-CEM leukemia it was 2.18% (active) and 1.1% (active). Moreover, in the assay on MOLT-4 leukemia, the growth was -1.02% (active) and 3.93% (active).
`CC(=O)NC(Cc1ccccc1)C(=O)Oc1ccc2ccccc2c1` (stereo not given): the growth in the assay with HCT-15 colon was 87.4% (inactive) and 102% (inactive); in the assay with HT29 colon it was 114% (inactive) and 96.4% (inactive); with SNB-75 CNS, 84.3% (inactive) and 78.1% (inactive); with SNB-19 CNS it was 113% (inactive); in the assay on U251 CNS, 97.7% (inactive) and 102% (inactive); in the assay on PC-3 prostate it was 85.5% (inactive) and 90.6% (inactive). For the same molecule, the growth in the assay on SK-MEL-5 melanoma is 101% (inactive); in the assay with LOX IMVI melanoma, 84.9% (inactive) and 87.7% (inactive); with SK-MEL-28 melanoma, 117% (inactive) and 105% (inactive); in the assay on SK-MEL-2 melanoma, 108% (inactive) and 113% (inactive); in the assay on SN12C renal it was 103% (inactive) and 98.9% (inactive); with UO-31 renal, 64.8% (inactive) and 86.6% (inactive). The growth was 118% (inactive) and 111% (inactive) with TK-10 renal; 94.6% (inactive) and 97.4% (inactive) with ACHN renal; 94.8% (inactive) and 98.1% (inactive) in the assay with CAKI-1 renal; 130% (inactive) and 97.2% (inactive) with A498 renal; 100% (inactive) and 86.6% (inactive) in the assay with CCRF-CEM leukemia; 111% (inactive) and 102% (inactive) in the assay on MOLT-4 leukemia.
With `O=[N+]([O-])c1ccccc1N(S(=O)(=O)c1ccccc1)S(=O)(=O)c1ccccc1`, the growth with HCT-15 colon was 105% (inactive) and 90.4% (inactive); in the assay on HT29 colon, 109% (inactive) and 103% (inactive); in the assay on SNB-75 CNS, 96.2% (inactive); with U251 CNS, 91.5% (inactive) and 87.8% (inactive); with PC-3 prostate, 80.3% (inactive) and 77.7% (inactive); with SK-MEL-5 melanoma, 110% (inactive). Besides, the growth was 76.1% (inactive) and 66% (inactive) with UACC-62 melanoma; 98.7% (inactive) and 84.7% (inactive) with LOX IMVI melanoma; 115% (inactive) and 111% (inactive) in the assay on SK-MEL-28 melanoma; 106% (inactive) in the assay with SK-MEL-2 melanoma; 102% (inactive) and 85.1% (inactive) in the assay with EKVX NSCLC; 102% (inactive) and 99.2% (inactive) in the assay on SN12C renal. The growth in the assay on UO-31 renal is 86.7% (inactive) and 67% (inactive); in the assay with TK-10 renal it was 93.3% (inactive) and 97.1% (inactive); in the assay on ACHN renal, 102% (inactive) and 93.4% (inactive); in the assay on CAKI-1 renal it was 79.4% (inactive) and 56.3% (inactive); in the assay on A498 renal it was 86.9% (inactive) and 98.6% (inactive); with CCRF-CEM leukemia, 53.7% (inactive) and 105% (inactive). For the same molecule, in the assay with MOLT-4 leukemia, the growth was -13.5% (active) and 103% (inactive).
